Source: PubChem BioAssay (NCI)
Several values for one entry are separate records, joined by “and”; a condition that tells them apart may be missing. Equal values may be shown once. Compounds without any hit were thinned out: in the full panel of roughly 79,000, 15% have a hit. Some structures have more than one record in an assay (separate samples or runs), and their calls can disagree. Activity calls are given as the source filed them. No stated cut-off is given here; in the data, active means growth inhibition above about 70%; inactive means the rest.

Assays:
[1] = NCI Yeast Anticancer Drug Screen. Data for the rad50 strain (AID 155);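 further: 0% = growth of vehicle-only cultures of the same strain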; conditions: S. cerevisiae rad50 strain growth inhibition, stronger effect = higher value
In short: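 Yeast carrying a defined DNA repair defect were exposed to test compounds, and growth was compared with vehicle-treated controls to give percent inhibition.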

[2] = NCI Yeast Anticancer Drug Screen. Data for the mec2-1 strain (AID 157); conditions: S. cerevisiae mec2-1 strain, stronger effect = higher value
In short: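 Test agents were screened against the mec2-1 yeast strain, with defined DNA repair or cell cycle alteration. Growth was scored as inhibition against vehicle-only controls.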

[3] = NCI Yeast Anticancer Drug Screen. Data for the sgs1 mgt1 strain (AID 161);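 further: 0% = growth of cultures given vehicle only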; conditions: S. cerevisiae sgs1 mgt1 strain, stronger effect = higher value
In short: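 Inhibition of yeast growth, normalised to vehicle-treated controls, is reported for a strain bearing genetic alterations in DNA damage repair.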

[4] = NCI Yeast Anticancer Drug Screen. Data for the cln2 rad14 strain (AID 165);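 further: 0% = growth equal to vehicle treated cultures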; conditions: S. cerevisiae cln2 rad14 strain, stronger effect = higher value
In short: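 Growth of compound-exposed yeast (cln2 rad14 genotype) measured and expressed as inhibition relative to vehicle.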

[5] = NCI Yeast Anticancer Drug Screen. Data for the bub3 strain (AID 167); conditions: S. cerevisiae bub3 mutant strain, stronger effect = higher value
In short: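 Compounds were applied to a genetically altered yeast strain carrying a cell-cycle control defect. Growth inhibition was scored against vehicle-treated controls.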

[6] = NCI Yeast Anticancer Drug Screen. Data for the mlh1 rad18 strain (AID 175); conditions: S. cerevisiae mlh1 rad18 strain growth inhibition, stronger effect = higher value
In short: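 In this whole-cell yeast screen, a strain with altered DNA damage repair is challenged with compound, and its growth is measured against matched vehicle-treated controls.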

[7] = at 5.0 µM (retest, dose inferred, filed as 0.5)
[8] = at 50.0 µM (retest, dose inferred, filed as 5.0)

Measured: growth inhibition

NS(=O)(=O)c1ccc(Nc2c3ccccc3nc3c(C(=O)N4CCN(CCO)CC4)cccc23)cc1
inactive: [1]; [7] 61% | [1]; [8] 61% | [1]; at 50.0 µM 38.6% | [2]; [7] 39% | [2]; [8] 39% | [2]; at 50.0 µM 40.7% | [3]; [7] 60% | [3]; [8] 60% | [3]; at 50.0 µM 24.4% | [4]; [7] 25% | [4]; [8] 25% | [4]; at 50.0 µM 29.9% | [5]; [7] 32% | [5]; [8] 32% | [5]; at 50.0 µM 23.9% | [6]; [7] 30% | [6]; [8] 30%
active: [6]; at 50.0 µM 79.8%

Cc1ccc(CC(=O)c2c(C)[nH]c3ccccc23)cc1C
active: [1]; at 50.0 µM 95.7% | [2]; at 50.0 µM 96.2% | [3]; at 50.0 µM 98.5% | [4]; at 50.0 µM 93.5% | [5]; at 50.0 µM 92.5% | [6]; at 50.0 µM 97%
inactive: [1]; [7] 10% | [1]; [8] 11% | [2]; [7] 7% | [2]; [8] 24% | [3]; [7] 11% | [3]; [8] 11% | [4]; [7] 40% | [4]; [8] 44% | [5]; [7] 0% | [5]; [8] 4% | [6]; [7] 20% | [6]; [8] 8%

CCN(C(=O)C(Cl)Cl)C(Cc1ccccc1)c1ccccc1 (stereo not given)
active: [1]; at 50.0 µM 91.5% | [2]; at 50.0 µM 96.3% | [3]; [8] 80% | [3]; at 50.0 µM 93.8% | [4]; [8] 74% | [4]; at 50.0 µM 86.8% | [5]; at 50.0 µM 86.8% | [6]; [8] 72% | [6]; at 50.0 µM 86%
inactive: [1]; [7] -1% | [1]; [8] 58% | [2]; [7] -1% | [2]; [8] 61% | [3]; [7] -1% | [4]; [7] -4% | [5]; [7] 10% | [5]; [8] 61% | [6]; [7] 2%

O=c1c(O)cccc2cc(O)c(O)c(O)c12
active: [1]; [8] 90% and 98% | [1]; at 50.0 µM 89.2% and 90.3% | [2]; [8] 94% and 98% | [2]; at 50.0 µM 91.4% and 91.2% | [3]; [8] 92% and 98% | [3]; at 50.0 µM 89.7% and 91.3% | [4]; [8] 91% and 97% | [4]; at 50.0 µM 85.5% and 87.5% | [5]; [8] 94% and 97% | [5]; at 50.0 µM 87% and 90.2% | [6]; [8] 93% and 97% | [6]; at 50.0 µM 87.2% and 91.1%
inactive: [1]; [7] 9% and 29% | [2]; [7] -22% and 25% | [3]; [7] -4% and 36% | [4]; [7] 12% and 6% | [5]; [7] 5% and 29% | [6]; [7] -4% and 48%

Oc1ccc(Cc2ccccc2)cc1
inactive: [1]; [7] 1% | [1]; [8] 14% | [1]; at 50.0 µM 63.6% | [2]; [7] -3% | [2]; [8] 14% | [2]; at 50.0 µM 34% | [3]; [7] -4% | [3]; [8] 15% | [3]; at 50.0 µM 23.8% | [4]; [7] -5% | [4]; [8] -12% | [4]; at 50.0 µM -18.6% | [5]; [7] -2% | [5]; [8] 6% | [5]; at 50.0 µM 42.2% | [6]; [7] 2% | [6]; [8] 11%
active: [6]; at 50.0 µM 72.2%

Cc1cc(/C=C/C2CCC3CC(C)CCC3N2CCO)c(C)n1-c1ccccc1 (stereo not given)
active: [1]; [8] 95% | [1]; at 50.0 µM 99.1% | [2]; [8] 99% | [2]; at 50.0 µM 98.8% | [3]; [8] 100% | [3]; at 50.0 µM 99.2% | [4]; [8] 90% | [4]; at 50.0 µM 98.8% | [5]; [8] 98% | [5]; at 50.0 µM 98% | [6]; [8] 97% | [6]; at 50.0 µM 97.9%
inactive: [1]; [7] 16% | [2]; [7] 19% | [3]; [7] 26% | [4]; [7] 12% | [5]; [7] 21% | [6]; [7] 17%

CCOC(=O)/C(C#N)=C\c1ccc([N+](=O)[O-])o1
active: [1]; [8] 98% | [2]; [8] 99% | [3]; [8] 99% | [4]; [8] 98% | [5]; [8] 99% | [6]; [8] 99%
-13.4% (inactive) and 99.2% (active): [5]; at 50.0 µM
19.1% (inactive) and 99% (active): [4]; at 50.0 µM
-12.1% (inactive) and 99.3% (active): [2]; at 50.0 µM
-20.9% (inactive) and 99.3% (active): [3]; at 50.0 µM
-8.25% (inactive) and 99% (active): [1]; at 50.0 µM
inactive: [1]; [7] 15% | [2]; [7] 12% | [3]; [7] 8% | [4]; [7] 4% | [5]; [7] 12% | [6]; [7] 16%
-16.9% (inactive) and 99% (active): [6]; at 50.0 µM

c1cc2c3c(cccc3c1)-c1cnccc1-2
active: [1]; at 50.0 µM 91.1% | [2]; [8] 84% | [2]; at 50.0 µM 92.7% | [3]; [8] 97% | [3]; at 50.0 µM 92.9% | [4]; [8] 97% | [4]; at 50.0 µM 90.8% | [5]; [8] 98% | [5]; at 50.0 µM 92.3% | [6]; [8] 73% | [6]; at 50.0 µM 91.8%
inactive: [1]; [7] 31% | [1]; [8] 54% | [2]; [7] 36% | [3]; [7] -6% | [4]; [7] 48% | [5]; [7] 16% | [6]; [7] 35%

Clc1ccc(CNNCc2ccc(Cl)cc2)cc1
active: [1]; [8] 85% | [2]; [8] 96% | [3]; [8] 98% | [4]; [8] 72% | [5]; [8] 96% | [6]; [8] 94%
inactive: [1]; [7] -12% | [2]; [7] 0% | [2]; at 50.0 µM -3.05% and -2.3% | [3]; [7] -2% | [3]; at 50.0 µM -3% and 58.5% | [4]; [7] -1% | [4]; at 50.0 µM -10.4% and 16.6% | [5]; [7] 46% | [6]; [7] -2% | [6]; at 50.0 µM 11.7% and 67.8%
7.2% (inactive) and 78.7% (active): [1]; at 50.0 µM
-9.95% (inactive) and 72.6% (active): [5]; at 50.0 µM

COc1ccccc1NC(=O)C(/C=N/C(=S)NCCNc1ccc(OC)c(OC)c1)=C(\C)O
inactive: [1]; [7] 1% | [1]; [8] 3% | [1]; at 50.0 µM 9.7% | [2]; [7] -55% | [2]; [8] -10% | [2]; at 50.0 µM -2.25% | [3]; [7] 2% | [3]; [8] -8% | [3]; at 50.0 µM 16.4% | [4]; [7] -22% | [4]; [8] -14% | [4]; at 50.0 µM 43.2% | [5]; [7] 2% | [5]; [8] -27% | [5]; at 50.0 µM 7.25% | [6]; [7] 10% | [6]; [8] -2% | [6]; at 50.0 µM 15.1%

O=C1c2ccccc2C(=O)N1CC[P+](c1ccccc1)(c1ccccc1)c1ccccc1
inactive: [1]; [7] 48% | [2]; [7] 36% | [2]; at 50.0 µM 58.5% and 46.8% | [3]; [7] 20% | [3]; [8] 69% | [3]; at 50.0 µM 63.5% and 62.5% | [4]; [7] -5% | [4]; [8] 47% | [4]; at 50.0 µM 20.8% and 40% | [5]; [7] 30% | [5]; at 50.0 µM 57.9% and 43.3% | [6]; [7] 43% | [6]; at 50.0 µM 63.1% and 54.9%
active: [1]; [8] 79% | [2]; [8] 87% | [5]; [8] 79% | [6]; [8] 85%
70.5% (active) and 58.6% (inactive): [1]; at 50.0 µM

Cc1c(OCc2cccc3ccccc23)ccc2c(=O)cc(SCCN3CCOCC3)oc12
active: [3]; at 50.0 µM 83% | [6]; at 50.0 µM 73.3%
inactive: [1]; [7] 10% | [1]; [8] 25% | [1]; at 50.0 µM 65.7% | [2]; [7] -1% | [2]; [8] 13% | [2]; at 50.0 µM 30.2% | [3]; [7] 6% | [3]; [8] 49% | [4]; [7] 5% | [4]; [8] 37% | [4]; at 50.0 µM 25.1% | [5]; [7] 7% | [5]; [8] 47% | [5]; at 50.0 µM 13.6% | [6]; [7] 7% | [6]; [8] 35%

O=C1C=CC(=O)C(c2ccc3ccccc3c2)=C1
active: [1]; [7] 90% | [1]; [8] 98% | [1]; at 50.0 µM 99% | [2]; [7] 96% | [2]; [8] 99% | [2]; at 50.0 µM 99.1% | [3]; [7] 85% | [3]; [8] 99% | [3]; at 50.0 µM 99.2% | [4]; [7] 73% | [4]; [8] 98% | [4]; at 50.0 µM 98.8% | [5]; [7] 91% | [5]; [8] 97% | [5]; at 50.0 µM 99% | [6]; [7] 97% | [6]; [8] 99% | [6]; at 50.0 µM 99%

[N-]=[N+]=NC(=O)Nc1cccc(C(F)(F)F)c1
inactive: [1]; [7] 8% | [2]; [7] -1% | [3]; [7] 2% | [4]; [7] -3% | [5]; [7] 14% | [6]; [7] 8%
active: [1]; [8] 99% | [1]; at 50.0 µM 99% | [2]; [8] 99% | [2]; at 50.0 µM 99% | [3]; [8] 99% | [3]; at 50.0 µM 98.5% | [4]; [8] 99% | [4]; at 50.0 µM 97.8% | [5]; [8] 98% | [5]; at 50.0 µM 98.5% | [6]; [8] 98% | [6]; at 50.0 µM 98.8%

O=C1C=CC(=O)C(C2OC(=O)C(Br)=C2Br)=C1 (stereo not given)
inactive: [1]; [7] -14% | [1]; [8] 18% | [1]; at 50.0 µM 6.95% | [2]; [7] -21% | [2]; [8] -17% | [2]; at 50.0 µM 5.5% | [3]; [7] -18% | [3]; [8] -1% | [3]; at 50.0 µM -3.45% | [4]; [7] -10% | [4]; [8] -10% | [4]; at 50.0 µM -17.7% | [5]; [7] -9% | [5]; [8] 7% | [5]; at 50.0 µM 13.6% | [6]; [7] -25% | [6]; [8] 46% | [6]; at 50.0 µM 12.4%
